Laboratory results as given in the supplement of paper PMC3545927.
This is one part of the list. The true hit rate is not given.

Target: furin, P09958
Experiment: furin cleavage Z-score vs untreated control; higher = more cleavage, active = 3.5 or more, inactive = 1 or less, 8 variable residues between constant flanks
In short: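 Read counts from sequencing released DNA gave abundance for each bead-bound 8-mer peptide–cDNA fusion cut by purified furin over 7.5, 15 or 30 min. The cleavage Z-score compares log counts with furin-free reactions after lowess adjustment and median absolute deviation scaling.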
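Note: purified furin at 1:10 enzyme:substrate in 50 mM HEPES pH 7.5.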

furin, P09958, sequence (P09958 whole entry): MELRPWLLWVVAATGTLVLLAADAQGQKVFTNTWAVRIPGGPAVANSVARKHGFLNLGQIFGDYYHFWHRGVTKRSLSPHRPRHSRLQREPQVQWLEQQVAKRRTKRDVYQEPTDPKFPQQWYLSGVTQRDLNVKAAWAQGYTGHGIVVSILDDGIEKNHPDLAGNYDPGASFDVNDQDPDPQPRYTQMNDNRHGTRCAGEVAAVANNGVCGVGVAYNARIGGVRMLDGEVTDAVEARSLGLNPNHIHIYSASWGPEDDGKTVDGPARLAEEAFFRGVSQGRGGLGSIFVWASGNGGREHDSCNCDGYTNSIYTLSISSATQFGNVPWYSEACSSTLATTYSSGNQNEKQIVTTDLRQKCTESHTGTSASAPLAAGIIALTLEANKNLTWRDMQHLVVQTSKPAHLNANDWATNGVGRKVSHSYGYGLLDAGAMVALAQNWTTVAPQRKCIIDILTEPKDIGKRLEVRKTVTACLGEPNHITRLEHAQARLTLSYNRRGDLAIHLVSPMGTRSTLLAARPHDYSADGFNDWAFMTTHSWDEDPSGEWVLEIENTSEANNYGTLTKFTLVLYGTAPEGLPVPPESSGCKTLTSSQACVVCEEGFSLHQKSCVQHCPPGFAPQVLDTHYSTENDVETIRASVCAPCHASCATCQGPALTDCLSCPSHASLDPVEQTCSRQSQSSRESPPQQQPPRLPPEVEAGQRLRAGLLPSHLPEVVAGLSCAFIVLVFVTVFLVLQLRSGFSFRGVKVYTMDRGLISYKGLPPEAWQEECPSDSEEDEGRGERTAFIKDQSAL

| Sequence | furin cleavage Z-score (7.5 min) | furin cleavage Z-score (15 min) | furin cleavage Z-score (30 min) |
| --- | --- | --- | --- |
| CATTPCSGLWAGNASASA [HC1905] | 0.96 (inactive) | 1.01 | -0.0137 (inactive) |
| CATSTWVLVGAGNASASA [HC989] | -2.25 (inactive) | -0.362 (inactive) | -1.37 (inactive) |
| CAYSSMPPLEAGNASASA [HC1353] | 0.446 (inactive) | 1.62 | 1.96 |
| CAERVVCCSMAGNASASA [HC2133] | -0.391 (inactive) | 0.896 (inactive) | 0.654 (inactive) |
| CALGARERRDAGNASASA [FS-1226] | 13.9 (active) | 15.5 (active) | 11.8 (active) |
| CARFPRFVNVAGNASASA [FS-2925] | 3.2 | 3.36 | 7.1 (active) |
| CARQPRPAGVAGNASASA [FS-3041] | -0.899 (inactive) | -0.574 (inactive) | -0.629 (inactive) |
| CARRRRGFRQAGNASASA [FS-2788] | 2.04 | 3.6 (active) | 4.63 (active) |
| CAVGERFRRDAGNASASA [FS-386] | 11.7 (active) | 13 (active) | 8.87 (active) |
| CARFPRGVSRAGNASASA [FS-3247] | -0.934 (inactive) | -0.454 (inactive) | -0.752 (inactive) |
| CAERAPERRDAGNASASA [FS-24] | -2.22 (inactive) | -0.00906 (inactive) | -1.69 (inactive) |
| CAPVCQDHLEAGNASASA [HC935] | -0.428 (inactive) | -0.153 (inactive) | -0.41 (inactive) |
| CARDGKLPATAGNASASA [HC285] | 1.05 | 2.03 | 0.856 (inactive) |
| CATTPCLGSWAGNASASA [HC64] | 0.626 (inactive) | 0.544 (inactive) | 0.646 (inactive) |
| CAAGYGAGVAAGNASASA [HC1087] | 1.51 | -1.39 (inactive) | -0.133 (inactive) |
| CARRRRERDDAGNASASA [FS-1922] | 7.16 (active) | 10.1 (active) | 7.38 (active) |
| CASMPRERRDAGNASASA [FS-92] | 10.3 (active) | 12.9 (active) | 9.32 (active) |
| CARRRRGLECAGNASASA [FS-2789] | 6.18 (active) | 4.95 (active) | 7.29 (active) |
| CARRRRERRDAGNASASA [FS-1268] | 14.1 (active) | 12.4 (active) | 10.4 (active) |
| CARRRRSGADAGNASASA [FS-2081] | 1.69 | 0.662 (inactive) | 0.709 (inactive) |
| CALLCPAGHAAGNASASA [HC745] | 0.399 (inactive) | 0.942 (inactive) | -0.0279 (inactive) |
| CAYIEQGMMLAGNASASA [HC1019] | -1.18 (inactive) | -0.261 (inactive) | -0.872 (inactive) |

| Sequence | furin cleavage Z-score (7.5 min) | furin cleavage Z-score (15 min) | furin cleavage Z-score (30 min) |
| --- | --- | --- | --- |
| CATTPCSTSWAGNASASA [HC1898] | 0.261 (inactive) | 0.66 (inactive) | -0.516 (inactive) |
| CAVVVCSMSYAGNASASA [HC2030] | 0.0385 (inactive) | -1.4 (inactive) | 0.392 (inactive) |
| CAMEECHQHLAGNASASA [HC29] | 0.383 (inactive) | 1.55 | 2.41 |
| CAMTTDNLKCAGNASASA [HC1213] | -0.575 (inactive) | -0.0624 (inactive) | 0.0584 (inactive) |
| CARRRRFVPVAGNASASA [FS-2786] | 2.12 | 4.63 (active) | 5.2 (active) |
| CADWLRQRRTAGNASASA [FS-1317] | -0.575 (inactive) | 1.58 | 1.74 |
| CARRRRERRTAGNASASA [FS-375] | 10.4 (active) | 11 (active) | 9 (active) |
| CARRRRFPFVAGNASASA [FS-1784] | 0.483 (inactive) | 0.473 (inactive) | 1.3 |
| CARRRRAVPVAGNASASA [FS-2596] | 0.0891 (inactive) | 0.235 (inactive) | 1.42 |
| CASVDRWRRTAGNASASA [FS-95] | 3.08 | 4.75 (active) | 4.05 (active) |
| CASSDLYLVTAGNASASA [HC724] | -0.584 (inactive) | -0.169 (inactive) | -0.884 (inactive) |
| CACSHRERRDAGNASASA [FS-584] | 6.92 (active) | 7.04 (active) | 8.38 (active) |
| CAGAPTYSWGAGNASASA [HC422] | -0.832 (inactive) | -0.574 (inactive) | -0.69 (inactive) |
| CAWTPCSAHLAGNASASA [HC2468] | -0.238 (inactive) | 0.336 (inactive) | -1.23 (inactive) |
| CAMEECSSHLAGNASASA [HC1737] | -0.244 (inactive) | 0.0684 (inactive) | 0.567 (inactive) |
| CASTCCSAHLAGNASASA [HC2520] | -0.141 (inactive) | 0.556 (inactive) | -0.184 (inactive) |
| CARACRLVHDAGNASASA [FS-2127] | -0.975 (inactive) | -0.538 (inactive) | -0.874 (inactive) |
| CARRRRFSRTAGNASASA [FS-1482] | 12.1 (active) | 11.9 (active) | 9.62 (active) |
| CARRRRNVHDAGNASASA [FS-2375] | 4.94 (active) | 5.47 (active) | 4.66 (active) |
| CARRRRLLQQAGNASASA [FS-3167] | -0.397 (inactive) | -0.514 (inactive) | -0.168 (inactive) |
| CARRRREAPKAGNASASA [FS-2452] | 10.9 (active) | 12.3 (active) | 8.72 (active) |
| CARRRREYWQAGNASASA [FS-2077] | 1.57 | 2.17 | 5.41 (active) |
